Assay results from the supplement of paper PMC3334620.
Over roughly 33,000 sequences, “E-score (-0.5 to 0.5)” has its median near -0.0059; the highest 2% begin near 0.26. The entries come from a sample that favours the highest values as a whole.

Target: T1, Cin5 (UniProt P40917)
T1 sequence: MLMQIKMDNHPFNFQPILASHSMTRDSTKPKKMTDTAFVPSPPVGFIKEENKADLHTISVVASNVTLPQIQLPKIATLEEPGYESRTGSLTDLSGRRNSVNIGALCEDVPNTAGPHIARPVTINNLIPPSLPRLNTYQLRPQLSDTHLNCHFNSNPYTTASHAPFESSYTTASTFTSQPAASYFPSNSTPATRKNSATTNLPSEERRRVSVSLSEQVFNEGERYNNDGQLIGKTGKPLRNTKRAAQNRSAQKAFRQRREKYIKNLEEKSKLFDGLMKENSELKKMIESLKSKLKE
Assay: PBM E-score (8-mer binding enrichment) (E-score (-0.5 to 0.5)); higher = stronger / more preferred TF binding
Conditions: protein concentration: 100 nM; construct: GST-full length
Method: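 Universal 'all 10-mer' protein binding microarrays (Agilent AMADID 015681) probed with GST-tagged S. cerevisiae TFs (full-length or DBD) made by in vitro transcription/translation (PURExpress), about 100-200 nM. Bound TF was detected with fluorescent anti-GST. Each ungapped 8-mer (which stands for itself and its reverse complement) is scored by the PBM enrichment score (E-score), a modified Wilcoxon-Mann-Whitney statistic from -0.5 to +0.5, computed with the Universal PBM Analysis Suite. Scale: above 0.35 generally sequence-specific binding.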

Sequence	PBM E-score
ACCGTTTA	-0.034
GCAGGAGC	-0.285
ATAACGTA	0.313
AATTGGGG	0.0653
ATGTTGTA	0.263
AAAATATC	0.189
TAATATTA	0.368
AGGTATAT	0.193
CTTACTAC	0.202
AGTACGTG	-0.096
GTATTAGA	0.234
CTCTGAGC	-0.2
AGATCACT	0.112
TACTAATA	0.193
TATCAACA	0.108
ACTAAGCA	0.241
GTCACCGA	-0.12
ACCCATTG	-0.0482
CCGCGGGC	0.0691
GGAAGATA	0.13
AAAGATAC	0.186
CACTATGG	-0.15
AGCTTATG	0.296
ATTCCACG	0.0808
ACTAAAGA	-0.0785

Sequence	PBM E-score
CCTCACGC	0.0561
ACATATTG	0.0935
ATATAAAT	0.28
CCCCATAA	0.00568
CTGTAATC	0.128
AAGTAATC	0.339
CGAGCATC	0.0462
GGATGGCC	-0.296
GCCCATCA	-0.115
GAACAATA	0.229
GCTTAATA	0.207
GACTCCAA	-0.226
CCGTGTAC	0.102
AATAAATA	0.293
GCTTCTAA	-0.109
GGACGTCA	0.0529
TAATGGAA	0.281
CGACGTAC	-0.00505
CAATATTC	0.102
AAAGCTAC	-0.0407
ACAATTGT	0.188
CGATGCGC	0.0485
ACATAAGG	0.194
AACGCGAA	0.281
CATAGCAA	0.111

Sequence	PBM E-score
GGATGCAA	-0.0522
AATAATGG	0.226
ACGGCGTC	-0.0496
GCTTACAA	0.248
AAGCAACA	0.162
AATTTAGT	0.284
CGGGCCTC	0.0182
ATAGAATA	0.277
CATATGTA	0.172
CTATTTTC	0.0963
GATATGGA	0.244
ACGCTCAC	0.0871
ATCCCGCA	0.135
GATTAATC	0.145
CTAAGCAC	0.183
TCAATCAA	0.173
GGGTCACC	-0.297
ACCGCTCG	-0.0731
GCGTCAGC	-0.102
AAGAGTCA	-0.12
TATAAGCA	0.256
AGACTGCT	-0.00887
CGGAACAC	0.177
ACTTTACG	0.119
CACGTTGA	-0.095

Sequence	PBM E-score
ACCGTACA	-0.108
ACGCTTAC	0.269
AAACCATT	0.045
ACACATAC	0.0411
AATGGTAA	0.233
AACCGAAC	-0.0782
GCACTTTA	-0.0367
AATACGTG	-0.0461
TGTAAACA	0.0928
AACTTTTC	0.0286
AAGAGAAG	-0.0313
CCCACCCG	0.293
GCATAGCA	-0.0462
CAACGTAA	0.204
AACATACT	0.0533
AGCGAGCC	-0.0601
GAAAAATA	0.158
CACCAGTG	-0.0701
CCGCGGAA	0.272
AAGGCTGG	-0.277
GCACTACC	-0.00786
ATTGTCTC	-0.017
CACGCGAC	-0.0294
AATTCCAA	0.0946
ACATAGAG	-0.0918

Sequence	PBM E-score
GATTACGC	0.301
AGGTCGAC	0.102
ACCACGAT	0.161
GAATACTA	0.267
CTACGAGC	-0.108
GGAACCAC	-0.0344
ATGCGCAT	0.332
CTAAGAAA	-0.0357
AGTGAGTG	-0.0867
GATTAGTA	0.254
TATGGCCA	0.0804
ATAAATTC	0.0845
ACTCTGGG	-0.0166
ATATAAAG	0.137
CTAATAAA	0.164
AGACTCCG	-0.121
CCTTCTTC	-0.107
AGCGCTTA	0.157
TATCGTAA	0.28
GTTATTCA	0.143
CTCTTACA	0.0444
ACAACCTA	0.0123
ATGTGGTG	0.114
CAGATTCC	-0.0124
CCGCGTGC	-0.0723

Sequence	PBM E-score
CTGTATTA	0.133
AATTAGTA	0.308
ATCAGTTG	0.209
TACATTAA	0.262
AATTTTCC	0.289
CAAATTAA	0.191
CTTAATAC	0.191
CTTGTTAC	-0.0236
AATAATTG	0.0887
AGTACGAA	0.167
ACCTTACG	0.0253
AACGTAAT	0.421
GCGGTGGA	0.0809
AATATAGT	0.315
ATGATCGA	0.0882
ACCAAGCC	-0.172
ATTGTTTG	0.168
ACCAATAC	0.104
GATTACAC	0.233
GTTATAGA	-0.0531
GCTTACTA	0.388
CGGTTGCA	-0.146
ATATTTGC	0.209
CACGGGAC	-0.118
AACATTAC	0.148

Sequence	PBM E-score
ACGATTAC	0.295
CTCTGGCC	-0.234
ACTATAAA	0.146
ATACGTAG	0.116
ATGTAATG	0.193
ATATCGCA	-0.00978
CTAATCAA	0.301
CAAGCAGA	0.0983
AAGGGAGT	-0.285
AATACATG	0.195
ATTAGTTA	0.315
CGAATTAC	0.0723
ACAACCGT	-0.172
CTGACTAA	0.36
ATCAAACA	0.274
CATAAATA	0.183
ACCTAGAC	-0.126
AAGAAGTG	0.015
AAGAACAA	0.197
AATTCACA	0.258
ACAAGCAA	0.122
CTATATTC	0.0546
ATTTCCCG	0.258
CCCAGTAA	0.0641
CTTATCAA	0.278

Sequence	PBM E-score
TATGTAAA	0.286
AAACCTGT	0.0662
GCATTCGC	-0.157
CATACATA	0.213
GACCCATA	0.222
ATAAAAAT	0.0935
CGTACATA	0.191
ACAATACA	0.144
CAATAACA	0.193
ATAAGAAT	0.224
GATAAGCA	0.275
AATACAAT	0.154
AGCTTCAG	-0.115
GTTAGTCA	0.0867
ATTTTGTG	0.139
CCACTTAC	0.303
TATGGGGA	0.27
CGCATCTA	0.271
AGCTACCT	-0.0535
CCATAATA	0.226
CGGTAATA	0.181
GTCATATA	0.168
AACTCGGC	0.121
ACCCACCC	0.323
CAAGTCCG	-0.109

Sequence	PBM E-score
CTTAGTAA	0.392
AGTATAAT	0.301
TGAGACCA	-0.078
ATTGAATA	0.277
ACTTCTTG	-0.0532
CGAAATGA	0.19
AATCAAAC	0.326
TGGGGTAA	0.0776
GGTTACAA	0.0628
CCGCATAA	0.283
ACTAAACA	0.258
CGTTCAAA	-0.0884
ACAATTTC	0.139
GTAACGCA	0.0946
CTTAATGA	0.0487
GGCTGCAC	-0.148
ACAGCCAG	-0.0281
CTCTGATC	-0.162
AATTATAC	0.208
GATTTCGC	0.262
